C2C12 statin: protects C2C12 myotubes from simvastatin toxicity | ATP luminescence, 48 h; scaled: DMSO 0, geranylgeraniol control 100 | rescue of ATP level, % at 7.49 µM | 0.78% of 330,000 active;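 active = mean ATP rescue above about 67%, or every replicate alone reaching that limit, limit read from the data, passing the limit was not always enough; inconclusive = no clear call, values can overlap the other calls; inactive = mean under the limit and some replicate under it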;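 note: myotubes were challenged with 10 µM simvastatin during compound exposure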
miR122 inh: blocks miR-122 activity in Huh7 sensor cells; Huh7 miR-122 Renilla luciferase sensor, 48 h; neutral wells = 0, positive control = 100; activation (reporter increase), % at 12.5 µM; 0.3% of 340,000 active;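 active = mean replicate activation score at least 90 and every replicate individually at or above 90; inconclusive = only one of the two criteria met; inactive = neither criterion met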;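 note: higher luciferase means less miR-122 activity so hits act as miR-122 inhibitors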
PAX8 inh HTS: lowers PAX8-driven luciferase in RMG-I cells. AID 652154. inhibition, % at 12.6 µM. 1.2% of 360,000 active. RMG-I TPO-luciferase reporter, SteadyGlo, 24 h;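 active = mean replicate inhibition at least 60% with every replicate also reaching 60%; inconclusive = only one of the two criteria is met; inactive = mean below 60% and not all replicates reaching 60%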;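 note: luciferase light reporting Pax8 driven TPO promoter activity; plate controls were median of neutral control wells for no effect and mitoxantrone controls for full effect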
EWS-Fli inh: blocks EWS/Fli oncoprotein-driven transcription | A673 NR0B1-luciferase reporter, viability-normalised | inhibition, % at 12.6 µM | 0.67% of 350,000 active;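 active = mean inhibition of at least 50% after viability correction, with every replicate also passing that limit; inconclusive = mean reaches 50% but only one of two replicates passes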;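 note: firefly luciferase signal divided by Alamar Blue viability fluorescence both relative to DMSO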
GSIS activator: primary screen for activators of insulin secretion dependent on glucose, INS-1E cells, GLuc reporter luminescence | INS-1E GLuc reporter insulin secretion, 2-3 h | activation, % at 16.6 µM | 0.61% of 370,000 active | AID 743287;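 active = lowest replicate activation of at least 40%, so every replicate reaches that level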;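 note: 0% = median of neutral control wells and 100% = median of IBMX positive control wells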
HIV Env fusion: HIV envelope-mediated fusion inhibition; HeLa-JRFL Env/CEM21 cell fusion, luciferase; inhibition, % at 12.3 µM; 1.1% of 360,000 active; AID 651610;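 active = mean replicate inhibition score of at least 50 and every replicate individually at or above 50; inconclusive = only one of the two criteria met; inactive = mean below 50 and not all replicates reaching 50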;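 note: 0% = plate neutral controls and 100% = maraviroc near 300 nM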
Starred values were filed as active, the others as inactive; ? = inconclusive; · = no result shown; [ ] = remark or other dose. An excerpt weighted towards active compounds, which were near 3.1% of everything screened.

SMILES | C2C12 statin | miR122 inh | PAX8 inh HTS | EWS-Fli inh | GSIS activator | HIV Env fusion
COC(=O)C[C@@H]1CC[C@H]2[C@@H](COc3ccc(NC(=O)NCc4ccccc4)cc3C(=O)N2C)O1 | 4 | -4[16.7 µM] | -6 | 0 | 1 | 9[16.7 µM]
C[C@@H]1CN([C@@H](C)CO)C(=O)c2cc(NS(=O)(=O)c3ccc(Cl)cc3)ccc2O[C@@H]1CN(C)Cc1ccc(-c2ccccc2)cc1 | · | -9[16.7 µM] | · | 6 | -6 | 5[16.7 µM]
C[C@@H]1CCCCO[C@H](CN(C)Cc2ccc3c(c2)OCO3)[C@@H](C)CN([C@@H](C)CO)C(=O)c2cc(NC(=O)Nc3ccc(C(F)(F)F)cc3)ccc2O1 | · | -26[16.7 µM] | 101* | 69* | · | ?
COC(=O)[C@H]1[C@H](CO)[C@H]2Cn3c(ccc(C4=CCCCC4)c3=O)[C@H]2N1CCC(F)(F)F | -11 | · | · | -4 | -4 | ·
C[C@H]1CN([C@@H](C)CO)C(=O)Cc2cc(NC(=O)CCCCCC(=O)Nc3ccccc3N)ccc2O[C@H]1CN(C)C(=O)Nc1ccccc1 | 7 | 40[16.7 µM] | -9 | 7 | 4 | 0[16.7 µM]
CCN1[C@@H]2Cn3c(ccc(C4=CCCC4)c3=O)[C@H]1[C@@H](C(=O)NC1CCCC1)[C@@H]2CO | -2 | 3[16.7 µM] | 3 | -1 | 0 | ·
COc1ccc(CNC(=O)C2=CC(c3ccc(OC)c(OC)c3)=NS(=O)(=O)N2C)cc1 | 12 | 1 | -9 | 0 | 2 | ·
OC(c1ccc(Cl)c(F)c1)c1ncc(-c2cccc(F)c2)[nH]1 (stereo not drawn) | 7 | 124* | -3 | 15 | -39 | -9
COc1ccc(S(=O)(=O)Nc2cccc3c2O[C@@H](CN(C)CC2CC2)[C@H](C)CN([C@@H](C)CO)C3=O)cc1 | -5 | -3[16.7 µM] | · | -10 | 1 | ·
COC(=O)c1ccccc1Sc1c(/C=N/OC(=O)c2ccccc2)c(C(F)(F)F)nn1C | · | -5 | · | · | -4 | ·
C[C@@H]1CN([C@@H](C)CO)C(=O)c2cc(NS(=O)(=O)c3ccc(Cl)cc3)ccc2O[C@@H](C)CCCCO[C@@H]1CN(C)Cc1ccc2c(c1)OCO2 | · | 7[16.7 µM] | 71* | 13 | -22 | -193[16.7 µM]
O=C(C[C@H]1C[C@H]2c3cc(NC(=O)C4CCOCC4)ccc3O[C@H]2[C@@H](CO)O1)NCc1ccc(Oc2ccccc2)cc1 | -5 | -5[16.7 µM] | -5 | -3 | 20 | -5[16.7 µM]
CCN1/C(=C/c2ccc3cc(C)cc(C)c3[n+]2CC)Sc2cc(C)ccc21 | -74 | -1 | 101* | 76* | -40 | 24
CCN(CC)S(=O)(=O)c1ccc(NC(=O)c2ccc(N(C)S(C)(=O)=O)cc2)cc1 | 104* | -6 | · | · | · | ·
COc1ccc(NC(=O)N[C@@H]2CC[C@@H](CCNC(=O)Cc3ccncc3)O[C@@H]2CO)cc1 | -5 | · | -15 | -195 | 6 | 5[16.7 µM]
C=CCC(O)(CCN1CCCCC1)c1ccccc1 (stereo not drawn) | 88* | -2 | · | · | · | ·
CCN(C1CCCCC1)S(=O)(=O)c1ccc(S(=O)(=O)NCc2ccncc2)cc1 | -19 | 8 | · | · | -24 | 81*
COc1ccccc1CNC(=O)C[C@H]1C=C[C@@H](NC(=O)CN(C)C)[C@@H](CO)O1 | -3 | · | · | · | -8 | ·
CC(=O)Oc1ccc(N2C(=O)c3cccc4c([N+](=O)[O-])ccc(c34)C2=O)cc1 | ? | -9 | 44 | 66* | -28 | -77
CCN1CCCC1Cn1cnc2c([nH]c3ccc(Cl)cc32)c1=O (stereo not drawn) | 99* | -2 | · | · | · | ·
O=C(NCC[C@H]1CC[C@H](NC(=O)C2CCCCC2)[C@@H](CO)O1)c1cnccn1 | -3 | · | -3 | 6 | 5 | -12[16.7 µM]
CCN1C(=O)Nc2cccc3cccc1c23 | · | -3 | -40 | 43 | 7 | 62*
CC(C)(C)n1nnnc1C(c1cccnc1)N1CCN(c2ccccc2F)CC1 (stereo not drawn) | 120* | 1 | · | · | · | ·
COc1ccc(NC(=O)Nc2ccc3c(c2)CC(=O)N([C@H](C)CO)C[C@@H](C)[C@@H](CN(C)Cc2ccc(Oc4ccccc4)cc2)O3)cc1 | -228 | -8[16.7 µM] | 103* | 21 | 2 | 27[16.7 µM]
CCCCn1c(CN(C)Cc2ccccc2)nc2c1c(=O)n(C)c(=O)n2C | -8 | -12 | · | · | · | 72*
SMILES | C2C12 statin | miR122 inh | PAX8 inh HTS | EWS-Fli inh | GSIS activator | HIV Env fusion
S=C(NCc1ccncc1)Nc1ccc(Cl)c(Cl)c1 | · | 14 | -2 | · | -19 | 32
C[C@H]1CN([C@@H](C)CO)C(=O)c2cc(-c3cccnc3)cnc2O[C@H]1CN(C)C(=O)Cc1cccnc1 | -8 | -2[16.7 µM] | · | -4 | 3 | -21[16.7 µM]
COc1ccc(S(=O)(=O)N(C)C[C@@H]2Oc3c(NC(=O)Nc4ccc(C(F)(F)F)cc4)cccc3C(=O)N([C@@H](C)CO)C[C@H]2C)cc1 | -26 | -4[16.7 µM] | 5 | -5 | 2 | -47[16.7 µM]
COCC#Cc1ccc2c(c1)O[C@H](CN(C)CC1CCCCC1)[C@H](C)CN([C@H](C)CO)S2(=O)=O | -12 | 3[16.7 µM] | · | 2 | 17 | 15[16.7 µM]
CNC(=O)C[C@@H]1CC[C@@H]2[C@@H](COc3ccc(NC(=O)Nc4cccc(Cl)c4)cc3C(=O)N2C)O1 | 27 | -2[16.7 µM] | 2 | -4 | -9 | 18[16.7 µM]
Clc1ccc(-c2nnc(C3CCCCC3)o2)cc1 | 123* | -3 | -121 | · | · | -84
CC1CCCCN1S(=O)(=O)c1ccc(C(=O)Nc2sccc2C(N)=O)cc1 (stereo not drawn) | 109* | -2 | -42 | -127 | -3 | -73
COc1ccc(C(O)c2nc3ccccc3n2C)cc1OC (stereo not drawn) | 20 | -1 | · | · | · | 74*
COC(=O)[C@@]12C[C@@H](CC(=O)N3CCN(C(=O)c4ccco4)CC3)C(=O)N(Cc3ccccc3)C1=CCC(C)(C)C2 | · | · | 88* | -8 | -18 | 7
C[C@@H]1CN([C@@H](C)CO)C(=O)c2ccccc2-c2ccccc2CO[C@H]1CN(C)C(=O)Nc1ccc2c(c1)OCO2 | · | · | 0 | -14 | -9 | -32[16.7 µM]
COc1cc(C(=O)NC(=S)N(C)Cc2ccccc2)cc(OC)c1OC | · | 0 | -3 | 13 | -2 | 4
Cc1nc2ccc(C(=O)N3c4ccccc4N=C(c4ccc(C(F)(F)F)cc4)C3C(=O)NC(C)(C)C)cc2[nH]1 (stereo not drawn) | · | · | -36 | -32 | 9 | 89*
O=[N+]([O-])c1ccc(O)c(/C=N/Nc2ccc(Cl)nn2)c1 | · | -46 | · | · | 34 | 82*
COc1ccc(NC(=O)Nc2ccc3c(c2)N(C)C(=O)CS3)cc1Cl | -17 | -7 | · | · | · | 76*

Screens (PubChem)
